The values below come from the supplement of paper PMC10849652.

Holding throughout (assay): log2 fold change, soluble protein after heating vs DMSO (PISA); higher = thermal stabilisation; K562 cells, 10 uM, 30 min; active = over 0.2 and 3.5 SD of the protein, either way, in both replicates (recomputed)
Compound in assay [1]: CC1=C(C=C(C=C1)NC(=O)C2=CC(=CC=C2)C(C)(C)C#N)NC3=CC4=C(C=C3)N=CN(C4=O)C
Put shortly: (§1)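 K562 cells (2×10^6 cells/mL) were treated with 10 μM compound for 30 min, and aliquots were heated for 3 min over 48°C-58°C. Pooled aliquots were extracted in PBS with 0.5% NP-40 at 4°C, and the supernatant after 21,000xg for 90 min was measured by TMTpro 16plex LC-MS/MS with channel sums equalised. Reported thermal stability, relative to control samples and from duplicates, is a log2 fold change.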

Compound in assay [2]: CC1=C(C=C(C=C1)NC(=O)C2=CC(=CC=C2)N(C)C)NC(=O)C3=CC=C(C=C3)O
Put shortly:
as §1

Compound in assay [3]: CC1=CC=C(C=C1)SC2=C3C=C(SC3=CN=C2)C(=O)N
An outline of the steps:
as §1

Compound in assay [4]: CC1=NC(=CC=C1)C2=C(N=C(N2)C(C)(C)C)C3=CC4=NC=CN=C4C=C3
Put shortly:
as §1

Compound in assay [5]: CCCCN(Cc1ccc(C(=O)NO)cc1)C(=O)Nc1ccccc1 [Nexturastat A]
An outline of the steps: as §1

Compound in assay [6]: CCCS(=O)(=O)Nc1ccc(F)c(C(=O)c2c[nH]c3ncc(-c4ccc(Cl)cc4)cc23)c1F [vemurafenib]
An outline of the steps: as §1

Compound in assay [7]: CCCS(=O)(=O)Nc1ccc(F)c(C(=O)c2c[nH]c3ncc(Cl)cc23)c1F
An outline of the steps:
as §1

Compound in assay [8]: CCCc1cc(C)[nH]c(=O)c1CNC(=O)c1cc(-c2ccnc(N3CCN(C)CC3)c2)cc2c1cnn2C(C)C
Put shortly:
as §1

Compound in assay [9]: CCN(CC)Cc1ccc2cc(COC(=O)Nc3ccc(C(=O)NO)cc3)ccc2c1 [givinostat]
Put shortly: as §1

Compound in assay [10]: CCN(CCCOc1ccc2c(Nc3cc(CC(=O)Nc4cccc(F)c4)[nH]n3)ncnc2c1)CCOP(=O)(O)O [barasertib]
An outline of the steps:
as §1

The full data set covers some 7,900 targets. This sample favours those with a hit. About 0.6% of all pairs of compound and target were hits. Values without a mark were called inactive.

Sequence of UniProt P46019 (P46019 whole entry, looked up): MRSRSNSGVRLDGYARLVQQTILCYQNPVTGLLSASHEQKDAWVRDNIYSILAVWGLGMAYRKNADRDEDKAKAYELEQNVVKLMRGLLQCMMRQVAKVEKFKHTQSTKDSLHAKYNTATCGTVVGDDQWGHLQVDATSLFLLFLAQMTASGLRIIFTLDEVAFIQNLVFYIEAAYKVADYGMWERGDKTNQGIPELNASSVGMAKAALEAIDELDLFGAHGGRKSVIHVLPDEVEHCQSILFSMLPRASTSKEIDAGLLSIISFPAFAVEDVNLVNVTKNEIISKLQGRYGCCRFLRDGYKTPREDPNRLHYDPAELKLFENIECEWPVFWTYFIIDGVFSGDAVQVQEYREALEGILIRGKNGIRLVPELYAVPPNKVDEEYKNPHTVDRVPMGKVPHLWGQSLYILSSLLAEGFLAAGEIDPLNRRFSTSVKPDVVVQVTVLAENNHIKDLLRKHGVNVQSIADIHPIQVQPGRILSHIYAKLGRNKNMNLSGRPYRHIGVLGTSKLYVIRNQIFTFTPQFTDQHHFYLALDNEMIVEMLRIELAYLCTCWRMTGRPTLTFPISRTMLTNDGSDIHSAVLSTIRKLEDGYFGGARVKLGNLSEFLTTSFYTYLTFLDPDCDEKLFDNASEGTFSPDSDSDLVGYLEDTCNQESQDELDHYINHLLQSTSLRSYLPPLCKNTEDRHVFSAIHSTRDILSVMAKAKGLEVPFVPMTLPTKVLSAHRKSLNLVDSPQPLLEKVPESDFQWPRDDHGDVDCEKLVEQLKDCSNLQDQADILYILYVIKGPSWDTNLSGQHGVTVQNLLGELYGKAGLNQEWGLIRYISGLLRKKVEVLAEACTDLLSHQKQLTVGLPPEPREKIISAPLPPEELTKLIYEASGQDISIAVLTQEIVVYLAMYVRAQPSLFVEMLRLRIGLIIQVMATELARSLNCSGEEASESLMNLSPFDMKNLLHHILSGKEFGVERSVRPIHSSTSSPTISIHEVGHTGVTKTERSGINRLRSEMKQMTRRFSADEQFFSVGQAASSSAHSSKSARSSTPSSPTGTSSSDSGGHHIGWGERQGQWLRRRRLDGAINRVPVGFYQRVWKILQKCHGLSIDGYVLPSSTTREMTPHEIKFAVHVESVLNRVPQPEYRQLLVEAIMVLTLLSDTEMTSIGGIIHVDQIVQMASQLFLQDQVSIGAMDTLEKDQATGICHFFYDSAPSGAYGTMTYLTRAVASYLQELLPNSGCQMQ
Sequence of UniProt Q9P2B2 (Q9P2B2 whole entry, looked up): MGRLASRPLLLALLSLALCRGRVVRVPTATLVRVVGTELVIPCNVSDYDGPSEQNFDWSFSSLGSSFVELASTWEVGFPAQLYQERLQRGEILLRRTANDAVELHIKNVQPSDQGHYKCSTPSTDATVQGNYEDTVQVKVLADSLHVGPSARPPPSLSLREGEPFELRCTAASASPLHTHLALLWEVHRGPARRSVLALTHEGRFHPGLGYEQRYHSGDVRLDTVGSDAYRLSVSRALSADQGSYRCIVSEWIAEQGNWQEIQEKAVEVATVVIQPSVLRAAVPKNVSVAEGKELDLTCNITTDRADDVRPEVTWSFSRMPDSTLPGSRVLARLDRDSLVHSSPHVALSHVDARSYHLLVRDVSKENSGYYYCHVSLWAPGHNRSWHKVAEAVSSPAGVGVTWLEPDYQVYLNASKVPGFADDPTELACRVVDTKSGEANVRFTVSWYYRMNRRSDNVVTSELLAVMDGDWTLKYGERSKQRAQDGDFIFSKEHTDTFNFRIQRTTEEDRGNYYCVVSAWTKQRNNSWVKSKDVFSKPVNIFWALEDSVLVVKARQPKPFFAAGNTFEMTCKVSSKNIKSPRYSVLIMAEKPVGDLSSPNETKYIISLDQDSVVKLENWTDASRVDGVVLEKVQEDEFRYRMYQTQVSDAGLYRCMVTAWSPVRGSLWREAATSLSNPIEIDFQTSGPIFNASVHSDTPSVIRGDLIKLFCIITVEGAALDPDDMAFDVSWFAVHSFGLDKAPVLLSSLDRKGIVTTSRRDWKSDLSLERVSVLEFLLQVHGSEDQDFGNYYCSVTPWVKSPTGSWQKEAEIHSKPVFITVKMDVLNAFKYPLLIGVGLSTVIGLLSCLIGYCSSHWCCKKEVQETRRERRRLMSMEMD
Sequence of UniProt O75400 (O75400 whole entry, looked up): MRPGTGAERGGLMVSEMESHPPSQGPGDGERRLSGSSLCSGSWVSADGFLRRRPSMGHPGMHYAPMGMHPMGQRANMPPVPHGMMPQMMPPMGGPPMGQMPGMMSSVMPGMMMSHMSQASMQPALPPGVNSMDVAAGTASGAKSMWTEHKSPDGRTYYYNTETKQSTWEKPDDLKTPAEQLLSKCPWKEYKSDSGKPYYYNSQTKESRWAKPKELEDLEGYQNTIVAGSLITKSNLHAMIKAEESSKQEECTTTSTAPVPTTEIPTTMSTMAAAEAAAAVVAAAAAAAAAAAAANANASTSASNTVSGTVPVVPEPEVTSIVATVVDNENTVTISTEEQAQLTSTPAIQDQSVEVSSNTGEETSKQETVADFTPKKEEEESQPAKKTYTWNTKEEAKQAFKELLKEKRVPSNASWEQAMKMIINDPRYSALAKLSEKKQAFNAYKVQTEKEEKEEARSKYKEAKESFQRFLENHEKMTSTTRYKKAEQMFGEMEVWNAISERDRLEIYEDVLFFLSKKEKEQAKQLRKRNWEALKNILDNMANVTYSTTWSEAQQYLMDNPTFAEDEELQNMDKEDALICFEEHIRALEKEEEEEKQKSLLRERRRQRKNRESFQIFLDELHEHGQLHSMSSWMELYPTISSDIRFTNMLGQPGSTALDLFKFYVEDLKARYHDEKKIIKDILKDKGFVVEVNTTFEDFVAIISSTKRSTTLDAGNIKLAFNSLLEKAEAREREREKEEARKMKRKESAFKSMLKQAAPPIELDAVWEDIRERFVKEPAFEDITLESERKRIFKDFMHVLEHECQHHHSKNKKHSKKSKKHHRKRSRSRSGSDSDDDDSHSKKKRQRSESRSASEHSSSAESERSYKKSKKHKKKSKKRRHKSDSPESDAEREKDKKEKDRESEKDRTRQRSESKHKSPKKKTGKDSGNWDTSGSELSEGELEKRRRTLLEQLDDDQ
Sequence of UniProt P35227 (P35227 whole entry, looked up): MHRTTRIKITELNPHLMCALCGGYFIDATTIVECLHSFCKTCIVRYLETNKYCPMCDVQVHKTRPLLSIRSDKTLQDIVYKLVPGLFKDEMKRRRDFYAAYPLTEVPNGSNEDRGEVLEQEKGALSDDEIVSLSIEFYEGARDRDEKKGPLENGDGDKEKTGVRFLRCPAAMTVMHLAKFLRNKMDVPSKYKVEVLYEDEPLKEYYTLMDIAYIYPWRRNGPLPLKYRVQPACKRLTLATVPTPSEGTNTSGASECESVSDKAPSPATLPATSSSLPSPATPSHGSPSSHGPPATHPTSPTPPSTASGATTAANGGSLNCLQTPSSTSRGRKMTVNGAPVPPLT
Sequence of UniProt P54619 (P54619 whole entry, looked up): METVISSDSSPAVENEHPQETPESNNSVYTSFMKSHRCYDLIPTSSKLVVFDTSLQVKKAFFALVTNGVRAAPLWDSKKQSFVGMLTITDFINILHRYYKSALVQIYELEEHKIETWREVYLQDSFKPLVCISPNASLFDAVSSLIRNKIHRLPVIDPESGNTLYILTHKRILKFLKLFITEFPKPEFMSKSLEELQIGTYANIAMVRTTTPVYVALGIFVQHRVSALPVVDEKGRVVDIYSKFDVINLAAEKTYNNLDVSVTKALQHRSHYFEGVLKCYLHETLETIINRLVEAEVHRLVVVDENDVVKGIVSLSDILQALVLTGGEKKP
Sequence of UniProt Q9UBV8 (Q9UBV8 whole entry, looked up): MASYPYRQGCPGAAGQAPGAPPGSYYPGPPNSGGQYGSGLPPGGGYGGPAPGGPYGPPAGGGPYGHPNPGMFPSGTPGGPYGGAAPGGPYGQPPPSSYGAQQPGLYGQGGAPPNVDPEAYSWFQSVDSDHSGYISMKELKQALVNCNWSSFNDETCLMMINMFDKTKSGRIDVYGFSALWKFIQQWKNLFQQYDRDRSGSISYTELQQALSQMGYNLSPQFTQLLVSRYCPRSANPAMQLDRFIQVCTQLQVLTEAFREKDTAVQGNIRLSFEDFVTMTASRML
Sequence of UniProt Q9Y244 (Q9Y244 whole entry, looked up): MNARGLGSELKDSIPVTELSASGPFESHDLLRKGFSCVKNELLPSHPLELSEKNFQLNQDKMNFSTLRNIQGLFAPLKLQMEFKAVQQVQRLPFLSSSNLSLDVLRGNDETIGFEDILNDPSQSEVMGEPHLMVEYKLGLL
Sequence of UniProt Q96KB5 (Q96KB5 whole entry, looked up): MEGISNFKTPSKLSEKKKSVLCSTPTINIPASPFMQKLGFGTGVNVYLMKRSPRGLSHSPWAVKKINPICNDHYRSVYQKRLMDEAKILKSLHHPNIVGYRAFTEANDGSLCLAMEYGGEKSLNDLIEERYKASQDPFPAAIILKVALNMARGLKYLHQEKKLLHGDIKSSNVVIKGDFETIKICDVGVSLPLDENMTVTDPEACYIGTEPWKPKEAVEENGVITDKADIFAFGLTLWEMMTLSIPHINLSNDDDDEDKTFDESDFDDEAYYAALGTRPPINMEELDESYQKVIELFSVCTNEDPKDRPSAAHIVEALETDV
Sequence of UniProt O60925 (O60925 whole entry, looked up): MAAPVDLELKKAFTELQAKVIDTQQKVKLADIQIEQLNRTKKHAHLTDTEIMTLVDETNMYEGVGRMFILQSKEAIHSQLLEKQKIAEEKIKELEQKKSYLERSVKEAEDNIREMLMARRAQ
Sequence of UniProt Q9Y2Y1 (Q9Y2Y1 whole entry, looked up): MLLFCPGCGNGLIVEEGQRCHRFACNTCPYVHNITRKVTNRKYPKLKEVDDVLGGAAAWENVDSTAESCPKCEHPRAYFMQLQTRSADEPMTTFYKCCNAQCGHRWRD

PFDN1 (UniProt O60925): the log2 fold change in assay [1] was 0.039; in assay [2], -0.131; in assay [3], 0.089; in assay [4], 0.041; in [5], -0.071; in [6], 0.172. In addition, the log2 fold change is -0.019 in assay [7], -0.016 in [8], 0.004 in assay [9] and 0.002 in [10].

Regarding PEF1 (UniProt Q9UBV8), the log2 fold change in assay [1] is -0.011; in assay [2], -0.075; in [3] it was 0.027; in assay [4], 0.013; in [5], 0.032; in [6], 0.008. The log2 fold change was 0.073 in assay [7], -0.045 in assay [8], 0.022 in assay [9] and 0.122 in assay [10].

Turning to PHKA2 (UniProt P46019), the log2 fold change in [1] is 0.028; in [2] it was 0; in assay [3], 0.028; in assay [4], 0.053; in assay [5], -0.038; in assay [6] it was -0.014. Further, the log2 fold change in assay [7] is 0.052; in assay [8] it was -0.07; in assay [9] it was 0.048; in assay [10], 0.057.

As to PIK3R1 (UniProt P27986), the log2 fold change is -0.08 in assay [1]; 0.001 in [2]; -0.019 in [3]; -0.046 in [4]; -0.018 in assay [5]; 0.047 in assay [6]. Moreover, the log2 fold change in assay [7] is 0.058; in [8] it was -0.054; in assay [9] it was 0.028; in assay [10], 0.038.

PCK2 (UniProt Q16822): the log2 fold change in [1] is -0.002; in assay [2], -0.064; in [3] it was -0.008; in assay [4], 0.045; in assay [5] it was -0.065; in assay [6] it was -0.006. Besides, the log2 fold change in assay [7] is 0.002; in assay [8], 0.014; in assay [9], -0.13; in assay [10] it was 0.011.

For PRKACB isoform 2 (UniProt P22694), the log2 fold change in assay [1] was -0.014; in [2], 0.015; in assay [3] it was 0.011; in assay [4] it was 0.077; in assay [5], 0.059; in [6], -0.007. The log2 fold change in assay [7] was 0.031; in [8], -0.129; in assay [9], -0.024; in assay [10], 0.036.

For POLR3K (UniProt Q9Y2Y1), the log2 fold change in assay [1] is -0.028; in assay [2] it was 0.098; in assay [3], 0; in [4], -0.014; in assay [5] it was -0.04; in assay [6], -0.067. Further, the log2 fold change in assay [7] is -0.066; in assay [8] it was -0.038; in assay [9], -0.013; in assay [10], 0.003.

Turning to PCGF2 (UniProt P35227), the log2 fold change in assay [1] is -0.043; in assay [2] it was -0.058; in assay [3], -0.056; in [4] it was 0.033; in [5], -0.01; in assay [6], 0. Also, the log2 fold change was -0.033 in assay [7], 0.056 in assay [8], 0.046 in assay [9] and 0.113 in assay [10].

As for POLR1A (UniProt O95602), the log2 fold change in [1] was -0.082; in assay [2], -0.019; in [3], -0.198; in assay [4] it was -0.185; in [5] it was 0.489 (active); in assay [6], 0.052. For the same target, the log2 fold change in assay [7] is 0.062; in [8] it was 0.321; in assay [9] it was 0.083; in assay [10], 0.016.

As to PRPF31 (UniProt Q8WWY3), the log2 fold change in assay [1] is 0.021; in [2] it was -0.12; in assay [3], 0; in assay [4] it was 0.067; in assay [5], -0.01; in [6] it was -0.017. Also, the log2 fold change in assay [7] was 0.087; in assay [8] it was 0.106; in assay [9], 0.065; in assay [10], 0.096.

Take PRKAG1 isoform 3 (UniProt P54619): the log2 fold change in assay [1] is -0.042; in [2] it was -0.006; in assay [3] it was 0.007; in [4], 0.037; in assay [5], -0.01; in assay [6], 0.026. Further, the log2 fold change in assay [7] is 0.002; in assay [8], -0.026; in assay [9], 0.014; in assay [10], 0.013.

Regarding PBK (UniProt Q96KB5), the log2 fold change in assay [1] is 0.01; in assay [2] it was -0.056; in assay [3] it was 0.069; in [4], -0.001; in [5] it was 0.037; in [6], 0.124. Also, the log2 fold change is 0.14 in assay [7], 0.144 in [8], 0.143 in [9] and 0.145 in assay [10].

For PRPF40A (UniProt O75400), the log2 fold change in assay [1] is 0.016; in assay [2], 0; in [3], 0.022; in assay [4], 0.018; in [5], -0.051; in assay [6] it was 0.109. The log2 fold change in assay [7] is 0.02; in assay [8], 0.073; in assay [9] it was 0.156; in assay [10], 0.

For POMP (UniProt Q9Y244), the log2 fold change was 0.024 in [1]; 0.075 in [2]; -0.069 in assay [3]; 0.076 in assay [4]; 0.145 in [5]; -0.023 in [6]. The log2 fold change in [7] is -0.023; in assay [8] it was 0.016; in assay [9], -0.045; in assay [10], 0.054.

PTGFRN (UniProt Q9P2B2): the log2 fold change in assay [1] is -0.044; in assay [2], -0.025; in [3] it was 0.006; in assay [4] it was -0.012; in [5], -0.021; in assay [6], 0.013. The log2 fold change in assay [7] is -0.045; in assay [8] it was -0.03; in [9] it was 0.007; in assay [10] it was -0.043.
